According to PubChem BioAssay (NCATS):
Inconclusive results are not listed. Unmarked numbers belong to inactive results. The source made the active and inactive calls. Calls come from the whole dose curve; as a rule, active = well fitted cell-killing curve with a large enough effect in the repeat runs; inconclusive = weak or mixed curves, or effect the other way; inactive = flat fitted curve, though single readings scatter.

assay: qHTS assay for small molecule antagonists of the retinoid-related orphan receptor gamma (ROR-gamma) signaling pathway - cell viability counter screen (AID 720652); details: RORgamma reporter cell line viability counter screen; series mostly up to 92.2 µM; activity change, negative = cytotoxicity: at the top concentration;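 note: compound exposure lasted 16 hr before ATP read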
Excerpt: National Center for Advancing Translational Sciences [NCATS]
NIH Chemical Genomics Center [NCGC]
National Institutes of Environmental Health Sciences [NIEHS]
National Toxicology Program [NTP]
Nuclear steroid hormone receptors are involved in many biological processes including inflammatory responses, cell proliferation, and apoptosis. Environmental factors or compounds disrupting these nuclear receptor pathways and gene expression may promote susceptibility to immunotoxicants and autoimmune diseases. One important group of these expression factors are the retinoid-related orphan receptors. To assess compounds that may interfere with the retinoid-related orphan receptor gamma (ROR-gamma) transcription factor, a cell-based luciferase assay was used.
The CHO cell-based assay utilizes a TET-inducible ROR expression factor and ROR response element-LUC reporter gene. Reporter activity was induced using doxycycline and measured after 16hr incubation. Luminescence was read using Viewlux (PerkinElmer), where a decrease in reporter activity would show a decrease in luminescence. The cytotoxicity of the compounds against ROR response-Luc reporter gene cell line was quantified by measuring the intracellular ATP content.
1,000 cells in 4 uL/well were dispensed into white wall/solid bottom 1536-well plates using a Multidrop Combi (Thermo Scientific) dispenser. Following incubation at 37 C and 5% CO2 for 5 hr, 23 nL compound or DMSO vehicle were transferred by a pin tool, then the plates were treated with 1 ul doxycycline to induce reporter gene activity. After 16 hr incubation at 37 C and 5% CO2, 5 uL/well of CellTiter-Glo reagent (Promega) was then added to each plate using a Flying Reagent Dispenser and incubated at room temperature for 30 min. The luminescence intensity was quantified on a ViewLux plate reader (PerkinElmer).
% is set by controls: 0 for no effect and ±100 for the full control effect; potency is the fitted concentration of half-maximal effect.

Structure (SMILES) | activity change, negative = cytotoxicity [%] | Potency
c1ccc2c(c1)Nc1ccccc1S2 | -10.9 | –
CC(COc1ccccc1)N(CCCl)Cc1ccccc1 (configuration not stated) | – | 42.2 µM (active)
Oc1ccccc1-c1ccccc1 | 5.33 | –
CCCC(C)(COC(N)=O)COC(=O)NC(C)C (configuration not stated) | 3.87 | –
CC(=O)Oc1ccccc1C(=O)Nc1ncc([N+](=O)[O-])s1 | – | 5.96 µM (active)
OCCOc1ccccc1 | -18.4 | –
Oc1cccc2cccnc12 | 0.646 | –
Oc1ccc(Cl)cc1Cc1ccccc1 | 11 | –
CCOP(=S)(OCC)Oc1cc(C)nc(C(C)C)n1 | 3.68 | –
N[C@@H](Cc1ccc(N(CCCl)CCCl)cc1)C(=O)O | – | 21.1 µM (active)
CNCC(O)c1ccc(O)cc1 (configuration not stated) | 5.64 | –
NCC(O)c1ccc(O)cc1 (configuration not stated) | 8.18 | –
